Bioassay records from PubChem.
RE007 growth inh – qHTS Assay for Inhibitors of the HIV-1 protein Vpr | AID 651644, 2012 | S. pombe RE007 Vpr strain, BacTiter-Glo ATP luminescence, 24 h | 360,000 compounds, 0.21% hits | Potency, µM (top dose mostly 92.2 µM), for inactives: at the top dose activity change, negative = less growth, usual class: inhibitors; active = well fitted falling curve with a large enough effect; inconclusive = small, poorly fitted or top-dose-only effect; inactive = no such curve, though single readings can be large or run the other way; also: potency is read from the fitted curve at half-maximal effect; % is scaled to controls: 0 for no effect and ±100 for the full control effect; nearly all actives have a fitted effect of over 50% in size
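Fission yeast strain RE007, carrying one chromosomally integrated HIV-1 vpr copy, was seeded at OD 0.01 in PMG+AL medium with 23 nL pinned compound. After 24 h at 30 °C and 99% humidity, viability was read by BacTiter-Glo luminescence.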
TbPYK inhibitor – qHTS of Trypanosoma Brucei Inhibitors | pyruvate kinase (Trypanosoma brucei), Q57TT1 | TbPYK enzyme, Kinase-Glo Plus ATP luminescence, 45 min | Potency, µM (series often up to 76.8 µM), for inactives: at the top dose activity, negative = inhibition, usual class: inhibitors | 410,000 compounds, 0.12% hits | AID 624173, 2012; also: potency is read from the fitted curve at half-maximal effect; % is scaled to controls: 0 for no effect and ±100 for the full control effect; nearly all actives have a fitted effect of over 50% in size
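In this concentration-response screen, enzyme-free wells defined baseline while DMSO plates tracked drift. Each reaction combined TbPYK, substrate, compound and 130 uM ADP for 45 min at room temperature. Kinase-Glo Plus luminescence gave the signal.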
FBPA Giardia inh – qHTS Assay for Inhibitors of Fructose-1,6-bisphosphate Aldolase from Giardia Lamblia | purified Giardia FBPA | Potency, µM (doses to about 59.6 µM), for the others: at the highest dose activity, negative = inhibition, most hits filed as inhibitors | 290,000 compounds, 0.71% hits; also: potency is read from the fitted curve at half-maximal effect; % is scaled to controls: 0 for no effect and ±100 for the full control effect; nearly all actives have a fitted effect of over 55% in size
Target sequence (A8B2U2 whole entry, looked up): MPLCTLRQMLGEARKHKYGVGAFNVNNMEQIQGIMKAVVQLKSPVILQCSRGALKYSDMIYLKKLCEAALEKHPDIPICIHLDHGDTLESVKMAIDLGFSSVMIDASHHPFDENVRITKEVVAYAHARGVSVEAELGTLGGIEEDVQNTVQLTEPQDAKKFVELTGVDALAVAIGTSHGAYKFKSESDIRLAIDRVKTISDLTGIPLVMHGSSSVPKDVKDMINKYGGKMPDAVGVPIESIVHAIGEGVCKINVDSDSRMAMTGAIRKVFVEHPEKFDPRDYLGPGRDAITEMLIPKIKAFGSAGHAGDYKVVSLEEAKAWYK
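Giardia FBPA (40 nM reagent) was preincubated 10 min at RT with compound (up to 57.5 uM final), then substrate plus GAPDH/TPI/NAD/arsenate coupling system with diaphorase/resazurin was added; resorufin fluorescence (525/598 nm) was read after 20 min.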
Shiga toxin inh – A qHTS for Small Molecule Inhibitors of Shiga Toxin. Vero cells, Shiga toxin protein synthesis inhibition reporter. inhibition, % at 38.7 µM. 290,000 compounds, 9.2% hits. AID 2315, 2010; in the data active = inhibition mostly above about 28%, no sharp cut-off; inactive = mostly below about 43%; also: 0% is about no effect
Cycloheximide cs – Cycloheximide Counterscreen for Small Molecule Inhibitors of Shiga Toxin; cell reporter, cycloheximide protein synthesis inhibition counterscreen; max response, %; 300,000 compounds, 12% hits; AID 2314, 2010; in the data active = max response mostly above about 13%, no sharp cut-off; inactive = mostly below about 14%; also: read at 38.3 µM for the half of the compounds with a filed dose; 0% is about no effect
LmPK inhibitor – qHTS Assay for Inhibitors of Leishmania Mexicana Pyruvate Kinase (LmPK); purified LmPK, Kinase-Glo ATP luminescence, 1 h; Q27686; Potency, µM (doses to about 57.5 µM), for inactives: top-dose activity change, negative = inhibition, hits mostly inhibitors; AID 1721, 2009; 290,000 compounds, 0.37% hits; also: potency is read from the fitted curve at half-maximal effect; % is scaled to controls: 0 for no effect and ±100 for the full control effect
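Purified LmPK (0.1 nM) with 0.5 mM PEP and 0.1 mM ADP in imidazole buffer pH 7.2 with MgCl2/KCl, 1 h at room temperature. ATP formed was read by luciferase luminescence and normalized to no-enzyme and uninhibited controls.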
Starred values were filed as active, the others as inactive; ? = inconclusive; / = no result shown; + = active, no number; [ ] = dose if it differs, or a comment. The sample as a whole holds a higher share of hits than the screen did. Unless noted, calls follow the shape of the dose curve; as a rule, active = well fitted curve in the direction sought with a large enough effect; inconclusive = small, poorly fitted or top-dose-only effect, or another doubt; inactive = no such curve, though single readings can be large; an effect the other way counts as inactive or inconclusive.

SMILES | RE007 growth inh | TbPYK inhibitor | FBPA Giardia inh | Shiga toxin inh | Cycloheximide cs | LmPK inhibitor
CCCOC1CCCN(C(=O)CCc2nnc(CCCCc3ccccc3)o2)C1 (configuration not stated) | 19% | 6% | 1% | 41* | 34* | 3%
Cn1c(CSc2nc3ccccc3s2)nc2ccccc21 | -2%[3.69 µM] | / | -17% | 77* | 39* | -29%
CCn1cc(C(=O)N2CCN(c3cc(C)ccc3C)CC2)c(=O)c2cc(S(=O)(=O)N3CCCCC3)ccc21 | / | 2% | / | / | / | /
c1ccc(CCCNc2ncnc3nc[nH]c23)cc1 | 5% | -10% | -8% | 37 | 27* | -5%
O=C(O)c1cccc2[nH]c(C(F)(F)F)nc12 | -4% | -12% | -25% | -5 | -3 | -4%
Cc1cccc(-c2cc(=O)c3cc(Br)ccc3o2)c1 | / | / | 7% | / | / | /
O=C(OCC1COc2ccccc2O1)c1ccccc1F (configuration not stated) | -6% | -2% | 0% | 25 | 19* | 9%
Cn1ccnc1SCC(=O)c1ccc(F)cc1 | -5% | -5% | / | / | / | /
Cc1c(Cl)cnn1CC(=O)NC1C(=O)N2C(C(=O)O)=C(CSc3nnnn3C)CSC12 (configuration not stated) | 3% | -14% | ? | -6 | 2 | 4%
CN(C(=O)c1ccc2c(c1)N(Cc1ccc(F)cc1)C(=O)c1ccccc1S2(=O)=O)C1CCCCC1 | / | 4% | / | / | / | /
CCOc1ncc(S(=O)(=O)N2CCN(CC)CC2)cc1C(=O)O | 3% | -18% | 5% | -18 | -3 | -7%
CCN(CCn1cccn1)C(=O)c1ccc2nc(Cc3ccc(OC)cc3)oc2c1 | -11% | -6% | 14% | 56 | 23* | 3%
Cc1ccc2c(c1)C(c1ccccc1)N(C(=O)c1ccccc1F)CC(=O)N2 (configuration not stated) | / | -3% | / | / | / | /
Cc1cccc(N/N=C/c2ccncc2)c1 | 98% | -3% | -19% | 45* | 34* | -4%
CCC(C)NS(=O)(=O)c1ccc(NC(=O)c2cccs2)cc1 (configuration not stated) | 4% | -5% | 0% | -2 | -3 | 2%
Nc1nonc1-c1noc(-c2ccccc2Br)n1 | ? | -1% | -1% | 38* | 30* | -10%
CCOC(=O)c1cccc(NC(=O)c2ncoc2-c2ccco2)c1 | / | -1% | / | / | / | /
CCOC(=O)N1CCc2c(sc(NCc3ccc(N(C)C)cc3)c2C(=O)Nc2ccccc2OCC)C1 | / | -25% | / | / | / | /
CC(C)CN1CCCC2(CCN(C(=O)c3ccco3)CC2)C1 | / | -5% | -6% | / | / | /
CC(=O)Nc1ccc(-c2csc(NNC(=O)c3ccccc3)n2)cc1 | 1% | 3% | 9% | 25 | 13 | 2%
COCC1CCN(Cc2c(C(=O)N3CCOCC3)nc3c(C)cccn23)C1 (configuration not stated) | -4% | 4% | / | / | / | /
Cc1ccc(Nc2nc(-c3cccnc3)cs2)cc1Cl | -4% | -6% | -2% | 78 | 44* | -2%
COCC(C)NS(=O)(=O)c1ccc(C(=O)NCCCn2ccc3ccccc32)cc1 (configuration not stated) | 8% | -4% | 2% | -17 | -3 | 5%
Cc1cc(C)c(C#N)c(SCC(=O)Nc2nnc(-c3ccccc3)s2)n1 | 4% | -3% | -2% | 6 | -2 | 0%
Cc1cccc(C)c1OCc1cc(C(=O)NCc2ccc(Cl)s2)no1 | -10% | 0% | -2% | 7 | 18* | -2%
SMILES | RE007 growth inh | TbPYK inhibitor | FBPA Giardia inh | Shiga toxin inh | Cycloheximide cs | LmPK inhibitor
CCC(=O)Nc1cc(NC(=O)CSc2ncc(-c3ccc(F)cc3)n2Cc2ccco2)ccc1C | -1% | -4% | 2% | 76* | 27* | -1%
CCN(CCn1cccn1)C(=O)CCc1nnc(-c2ccccc2)o1 | -4% | -4% | 3% | 57* | 37* | -6%
NC(=O)CC(NC(=O)Cc1cccc2ccccc12)c1ccc(N2CCN(c3ccccn3)CC2)c([N+](=O)[O-])c1 (configuration not stated) | -6% | -9% | -7% | 2 | 6 | 0%
COc1ccc(Cc2nc3ccc(C(=O)N4CCOCC4)cc3o2)cc1 | ? | -1% | / | + | 68* | -4%
CCn1c(SCC(=O)c2ccc(Cl)cc2)nnc1C(C)C | -7% | -3% | -21% | 116* | 34* | 5%
CCc1ccc(NC(=O)c2cc(C)no2)cc1 | 6% | 1% | -7% | 70* | 47* | -1%
CCN1CCN(C(=O)/C(C#N)=C/c2ccc(OC(F)F)cc2)CC1 | -15% | -10% | -7% | -9 | -5 | -2%
COc1ccccc1N1C(=O)S/C(=C\c2ccc(C)s2)C1=O | 14% | -4% | ? | 28* | 22* | 1%
CN(C)/C=C/C(=O)c1ccc(Br)cc1 | -19% | 5% | -2% | 61* | 26* | -9%
O=C(NCC(c1cccnc1)N1CCc2ccccc2C1)C(=O)Nc1cccc(Cl)c1 (configuration not stated) | / | -12% | / | / | / | /
OC(CNCC(c1ccc(Cl)cc1Cl)c1c[nH]c2ccccc12)c1ccccc1 (configuration not stated) | -26% | -18% | -5% | -22 | -2 | -2%
CCOC(=O)c1cc(-c2ccccc2)n(CCC(=O)NCCc2ccccc2)c1C | / | 1% | / | / | / | /
COc1ccc(CNC(=O)CSc2ccsc2[N+](=O)[O-])cc1 | 2% | -3% | -1% | 84* | 34* | -1%
CCc1ccnc(NC(=O)NS(=O)(=O)c2ccc(C)cc2)c1 | -7% | 1% | 1% | 23 | 16* | -2%
CC(C)CNC(=O)COCc1cc(-c2ccc3c(c2)OCO3)on1 | -17% | -2% | 8% | 100* | 38* | 5%
Cc1cc2oc(=O)cc(CN3CCCCC3)c2cc1O | 7% | 3% | -7% | 26 | 27* | 2%
CCCCCCc1ccc(N2C[C@H](C)[C@@H](CC(=O)NCc3ccccc3)C2=O)cc1 | -12% | -3% | 3% | -1 | 8.5* | 2%
CC(C)(C)SCCNC(=O)/C=C/c1cccc([N+](=O)[O-])c1 | 11% | 10% | -5% | 66* | 26* | -1%
O=C(NCCNC(=O)c1cnccn1)c1cccc(Cl)c1 | 8% | -1% | -2% | 5 | -5 | 1%
CC(=O)c1sc(NC(=O)c2c(-c3ccccc3)c(-c3ccccc3)nn(C)c2=O)nc1C | / | 2% | / | / | / | /
Cc1cc(NS(=O)(=O)c2ccc(NC(=O)Nc3ccc4c(c3)OCO4)cc2)no1 | 10% | -9% | -1% | 35* | 20 | 2%
FC(F)Oc1ccc(NC(=S)N2CCc3ccccc32)cc1 | -17% | 1% | -4% | 78* | 36* | -6%
C/C(CC(=O)Nc1ccc(F)cc1F)=N\NC(=O)C(=O)N1CCCCC1 | / | / | -2% | 65* | 40* | 6%
